The sample as a whole holds a higher share of the strongest signals than the screen did.
How the values were obtained:
Assay in all cases: glycan array binding signal (z-score within array); higher = stronger binding
Settings in all cases: glycan notation: IUPAC condensed, linker removed
Fuc(a1-2)Gal(b1-4)GlcNAc = biological target: Fuc(a1-2)Gal(b1-4)GlcNAc
Method in brief: (§1)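 Arrays were curated from the Consortium for Functional Glycomics database, 3228 in total, and kept only where the protein sequence was available. Binding is expressed as a within-array Z-score. This score was averaged across arrays of the same protein sequence at different concentrations or buffers and across linkers, and negative values can be read as non-binding.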

Fuc(a1-2)[Gal(a1-3)]Gal = biological target: Fuc(a1-2)[Gal(a1-3)]Gal
Method in brief: as §1

Fuc(b1-3)GlcNAc = biological target: Fuc(b1-3)GlcNAc
Method in brief: as §1

[1] = biological target: Gal(a1-3)[Gal(a1-4)]Gal(b1-4)GlcNAc
Method in brief: as §1

[2] = biological target: Gal(b1-3)[Neu5Ac(a2-6)]GalNAc
Method in brief: as §1

[3] = biological target: Gal(b1-4)GlcNAc(b1-3)Gal(b1-4)GlcNAc
Method in brief: as §1

GlcNAc(b1-3)Gal = biological target: GlcNAc(b1-3)Gal
Method in brief: as §1

GlcNAc(b1-3)Gal(b1-4)Glc = biological target: GlcNAc(b1-3)Gal(b1-4)Glc
Method in brief: as §1

[4] = biological target: GlcNAc(b1-3)[GlcNAc(b1-6)]Gal(b1-4)GlcNAc
Method in brief: as §1

[5] = biological target: GlcNAc(b1-3)[GlcNAc(b1-6)]GalNAc
Method in brief: as §1

[6] = biological target: GlcNAc(b1-4)[GlcNAc(b1-6)]GalNAc
Method in brief: as §1

[7] = biological target: Neu5Ac(a2-3)Gal(b1-3)GalNAc(b1-3)Gal(a1-4)Gal(b1-4)Glc
Method in brief: as §1

[8] = biological target: Neu5Ac(a2-3)Gal(b1-3)GalNAc(b1-3)Gal(b1-4)GlcNAc
Method in brief: as §1

[9] = biological target: Neu5Ac(a2-3)Gal(b1-4)GlcNAc
Method in brief: as §1

Neu5Ac(a2-3)GalNAc = biological target: Neu5Ac(a2-3)GalNAc
Method in brief: as §1

B1: F17dG (Escherichia coli), Q47199 (protein)
chain: MTNFYKVFLAVFILVCCNISQAAVSFIGSTENDVGPSPGSYSRTHAMDNLPFVYNTGNNIGYQNANVWRISKGFCVGLDGKVDLPVVGSLDGQSIYGLTEEVGLLIWMGDTNYSRGTAMSGNSWENVFSGWCVGANTASTQGLSVRVTPVILKRNSSARYSVQKTSIGSIRMRPYNGSSAGSVQTTVNFSLNPFTLNDTVTSCRLLTPSAVNVSLAAISAGQLPSSGDEVVAGTTSLKLQCDAGVTVWATLTDATTPSNRSDILTLTGASTATGVGLRIYKNTDSTPLKFGPDSPVKGNENQWQLSTGTETSPSVRLYVKYVNTGEGINPGTVNGISTFTFSYQ
Fuc(a1-2)Gal(b1-4)GlcNAc
  glycan array binding signal (z-score): -0.185
Fuc(a1-2)[Gal(a1-3)]Gal
  glycan array binding signal (z-score): -0.276
Fuc(b1-3)GlcNAc
  glycan array binding signal (z-score): -0.225
[1]
  glycan array binding signal (z-score): -0.399
[2]
  glycan array binding signal (z-score): -0.194
[3]
  glycan array binding signal (z-score): -0.287
GlcNAc(b1-3)Gal
  glycan array binding signal (z-score): 4.56
GlcNAc(b1-3)Gal(b1-4)Glc
  glycan array binding signal (z-score): 5.88
[4]
  glycan array binding signal (z-score): 5.46
[5]
  glycan array binding signal (z-score): 6.17
[6]
  glycan array binding signal (z-score): -0.009
[7]
  glycan array binding signal (z-score): -0.399
[8]
  glycan array binding signal (z-score): -0.204
[9]
  glycan array binding signal (z-score): -0.354
Neu5Ac(a2-3)GalNAc
  glycan array binding signal (z-score): -0.327
